Lassa entry inh = blocks Lassa virus binding to or entry into cells. 300,000 tested, 1.2% active. Lassa virus pseudotype entry inhibition, cell reporter. Potency, µM (doses to about 37.9 µM), actives largely listed as inhibitors. AID 540256; calls by dose curve; tested in HEK293 cells; note: nearly all actives have a fitted effect of over 50% in size
CHX counter = counter-screen for Shiga toxin inhibitors: cycloheximide protein synthesis inhibition; max response, %; cell reporter, cycloheximide protein synthesis inhibition counterscreen; 300,000 tested, 12% active; AID 2314; in the data active = max response mostly above about 13%, no sharp cut-off; inactive = mostly below about 14%; note: read at 38.3 µM for the half of the compounds with a filed dose
MARV entry inh = Marburg virus entry inhibition; Potency, µM (top dose mostly 37.8 µM), usual class: inhibitors; 300,000 tested, 1.8% active; AID 540276; Marburg virus pseudotyped entry inhibition, cell reporter; calls by dose curve; tested in HEK293 cells
Shiga inhibitor = Shiga toxin inhibition | AID 2315 | inhibition, % at 38.7 µM | Vero cells, Shiga toxin protein synthesis inhibition reporter | 290,000 tested, 9.2% active; in the data active = inhibition mostly above about 28%, no sharp cut-off; inactive = mostly below about 43%
Pf growth 96h = P. falciparum growth inhibition at 96 hours; P. falciparum luciferase reporter growth, 96 h; Potency, µM (top dose mostly 28.7 µM), most hits filed as inhibitors; 320,000 tested, 6.9% active; AID 504834
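Erythrocytes infected with luciferase-expressing P. falciparum were dispensed at 2% hematocrit and 0.05% parasitemia (final), then incubated with compounds 96 hours at 37 C in 5% CO2. Luminescence after detection reagent addition reported growth.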
Pf growth 48h = inhibits P. falciparum growth in the first generation, 48 h | P. falciparum luciferase growth in erythrocytes, 48 h | Potency, µM (top dose mostly 28.7 µM), usual class: inhibitors | 310,000 tested, 5.9% active
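In quantitative HTS format, infected erythrocytes bearing luciferase-reporter parasites were treated for a single generation at 37 C. Luminescence after adding detection reagent served as the growth measure.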
Numbers stand for hits; ! = a repeat was not active; [ ] = dose if it differs, or a comment. The list is not random: actives were taken first. Their share in the collection is about 19%. Unless noted, calls come from the whole dose curve; as a rule, active = well fitted inhibition curve with a large enough effect; inconclusive = small, poorly fitted or top-dose-only effect, or another doubt; inactive = no such curve, though single readings can be large or run the other way.

`O=C(OCCN1CCCCC1)C1(c2ccccc2)CCCC1` gave Lassa entry inh inconclusive, CHX counter inactive, MARV entry inh inconclusive, Shiga inhibitor inactive, Pf growth 96h inactive and Pf growth 48h inactive.
Fc1ccccc1Cn1nnc(-c2ccc3c(c2)OCO3)n1 was read as Lassa entry inh inconclusive, CHX counter 43, MARV entry inh inconclusive, Shiga inhibitor 88 and Pf growth 96h inactive.
Screening O=S1(=O)c2ccc(Br)cc2OC2CCCN1C2 (centres undefined) returned Lassa entry inh inactive.
Screening Cn1cc(CN2CCC(n3nccc3NC(=O)c3ccccc3Cl)CC2)c2ccccc21 returned CHX counter inactive, Shiga inhibitor inactive, Pf growth 96h inconclusive and Pf growth 48h 3.3µM.
For COc1ccc(N2CCN(CCNC(=O)Nc3ccc(C)cc3Cl)CC2)cc1 the results were CHX counter inactive, Shiga inhibitor inactive, Pf growth 96h 2.33µM and Pf growth 48h inactive.
`COc1ccc(NC(=S)Nc2ccc(N)c([N+](=O)[O-])c2)cc1` gave Lassa entry inh inactive, CHX counter 21.1, MARV entry inh inactive, Shiga inhibitor inactive and Pf growth 48h inactive.
COc1ccc(-c2c(C)[nH]n3c(=O)c(Cc4ccccc4)c(C)nc23)cc1OC was read as Lassa entry inh inconclusive, CHX counter inactive, MARV entry inh 7.94µM, Shiga inhibitor inactive, Pf growth 96h inactive and Pf growth 48h inactive[5.75 µM].
Cc1cc(C)c(NC(=O)Cn2nnc(-c3ccccc3)n2)c(C)c1 was read as Lassa entry inh inactive and MARV entry inh inactive.
Screening CCC(C)c1c(O)nc(SCC(=O)c2ccccc2)[nH]c1=O (centres undefined) returned Lassa entry inh inactive, CHX counter inactive, MARV entry inh inactive, Shiga inhibitor inactive, Pf growth 96h inconclusive and Pf growth 48h inactive.
`Cn1cccc1/C=C(/C#N)c1ccc(F)cc1` gave Lassa entry inh inconclusive, CHX counter 26, MARV entry inh inactive, Shiga inhibitor inactive, Pf growth 96h inactive and Pf growth 48h inactive.
For Cc1ccc(S(=O)(=O)Cc2csc(N)n2)cc1 the results were Lassa entry inh inactive, CHX counter inactive, MARV entry inh inactive, Shiga inhibitor inactive, Pf growth 96h inactive and Pf growth 48h inactive.
`CC(OC(=O)Cc1n[nH]c(=O)c2ccccc12)C(=O)Nc1ccc(S(N)(=O)=O)cc1` (centres undefined) gave Lassa entry inh inactive, MARV entry inh inactive, Pf growth 96h inactive and Pf growth 48h inactive.
Screening O=C(NNC(=O)c1ccncc1)Nc1ccc([N+](=O)[O-])cc1 returned Lassa entry inh inactive, CHX counter inactive, MARV entry inh inactive, Shiga inhibitor inactive, Pf growth 96h inactive and Pf growth 48h inconclusive.
COc1ccc2oc(=O)c(C(=O)Nc3cccc(C(C)=O)c3)cc2c1 was read as CHX counter inactive, Pf growth 96h inactive and Pf growth 48h inactive.
Screening Cc1ccc(-c2cc(C(=O)N3CCOCC3)c3cc(C)ccc3n2)cc1 returned Lassa entry inh inactive, CHX counter 21, MARV entry inh inactive, Shiga inhibitor inactive, Pf growth 96h inactive and Pf growth 48h inactive.
For Cc1cc(C)c(-c2cc(C(=O)Nc3cc(C)ccc3C)[nH]n2)c(O)c1 the results were CHX counter inactive, Shiga inhibitor inactive, Pf growth 96h inconclusive and Pf growth 48h inactive[0.00184 µM].
COc1ccc(CCNC(=S)N2CCC(C(N)=O)CC2)cc1 was read as Lassa entry inh inactive, CHX counter inactive, MARV entry inh inactive, Shiga inhibitor inactive, Pf growth 96h inactive and Pf growth 48h inactive.
For Cn1c(SCc2ccc(C(=O)Nc3nccs3)cc2)nnc1-c1ccccc1 the results were Lassa entry inh inactive, CHX counter inactive, MARV entry inh inactive, Shiga inhibitor inactive and Pf growth 48h 2.3µM.
`CN1CCN(c2nc(-c3ccccc3Cl)nc3ccccc23)CC1` gave CHX counter inactive, Shiga inhibitor inactive, Pf growth 96h inactive and Pf growth 48h inactive.
Screening C/C(=N\NC(=O)c1nnn(-c2nonc2N)c1CN(C)c1ccccc1)c1cccnc1 returned CHX counter inactive, Shiga inhibitor inactive, Pf growth 96h inactive and Pf growth 48h inactive.
`Cc1ccc(C(=O)c2cnc3cc4c(cc3c2S(=O)(=O)c2ccccc2)OCCO4)cc1` gave Lassa entry inh inactive, CHX counter 68, MARV entry inh 7.1µM, Shiga inhibitor 100, Pf growth 96h inconclusive and Pf growth 48h 3.3µM.
For COCCSc1nnc(NC(=O)C2CCCO2)s1 (centres undefined) the results were Lassa entry inh inactive, CHX counter 23.7, MARV entry inh inactive, Shiga inhibitor 91.4 and Pf growth 48h inactive.
`O=S(=O)(N/N=C1\CCCc2ccccc21)c1ccccc1` gave Pf growth 96h inactive and Pf growth 48h inactive.
CCN(CC)C(=O)c1ccc(C(=O)c2ccccc2)cc1 was read as Lassa entry inh inconclusive, CHX counter 32, MARV entry inh inactive, Shiga inhibitor inactive and Pf growth 96h inactive.
For O=C1CCCC(O)=C1N=Nc1ccc(Cl)c(Cl)c1 the results were Lassa entry inh inactive, CHX counter 23, MARV entry inh inactive, Shiga inhibitor inactive, Pf growth 96h inactive and Pf growth 48h inactive.
Screening CCOC(=O)c1cnc2c(C)c(Cl)ccc2c1NCCc1ccccc1 returned Lassa entry inh inactive.
For CCOc1ccc(S(=O)(=O)Nc2cccc(C(=O)NCC(c3ccccc3)N(C)C)c2)cc1 (centres undefined) the results were Lassa entry inh inactive, MARV entry inh inconclusive, Pf growth 96h inconclusive and Pf growth 48h inactive.
Screening Cc1ccc(C2CC(c3cccs3)=NN2C(=O)CSc2nc(=O)n3ccc(C)cc3n2)cc1 (centres undefined) returned Pf growth 96h inconclusive and Pf growth 48h 8.28µM.
Screening Nc1ccc(O)c2c(=O)cc(-c3ccccc3Cl)oc12 returned Lassa entry inh inconclusive, CHX counter 45!, MARV entry inh inconclusive, Shiga inhibitor 61, Pf growth 96h inactive and Pf growth 48h inactive.
Screening CNS(=O)(=O)c1cccc2nsnc12 returned Lassa entry inh inactive, CHX counter inactive, MARV entry inh inactive, Shiga inhibitor inactive, Pf growth 96h inactive and Pf growth 48h inactive.
Screening COC(=O)CC1C(=O)NCCN1C(=O)CSc1nnc(Nc2ccc(OC)cc2)s1 (centres undefined) returned Lassa entry inh inconclusive, CHX counter inactive, MARV entry inh inactive, Shiga inhibitor inactive and Pf growth 48h inconclusive.

Screening data deposited in PubChem by National Center for Advancing Translational Sciences (NCATS).
